High-throughput results from PubChem BioAssay.
Efa HMGR inh: inhibitors of class II HMG-CoA reductase from Enterococcus faecalis; purified E. faecalis HMGR, NADPH absorbance 340 nm kinetic; inhibition, % at 10 µM; hit rate 0.41% among 190,000;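 active = inhibition above a set limit, the median over all tested compounds plus 3 SD, cut at about 9.5% in these data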;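 also: enzyme runs in reverse so mevalonate oxidation gives rising NADPH absorbance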
EP2 mod: modulates human prostaglandin E2 receptor EP2 signaling. EP2-expressing cells, cAMP HTRF FRET, PGE2 co-stimulation. induction, % at 25 µM. hit rate 0.83% among 260,000;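 active = compounds whose cAMP rise, as percent of the full-agonist control response, exceeds 60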;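 also: rat C6 glioma line stably carrying human EP2 under a CMV promoter; the protocol text gives 20 µM as final concentration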
Target sequence (P43116 whole entry, looked up): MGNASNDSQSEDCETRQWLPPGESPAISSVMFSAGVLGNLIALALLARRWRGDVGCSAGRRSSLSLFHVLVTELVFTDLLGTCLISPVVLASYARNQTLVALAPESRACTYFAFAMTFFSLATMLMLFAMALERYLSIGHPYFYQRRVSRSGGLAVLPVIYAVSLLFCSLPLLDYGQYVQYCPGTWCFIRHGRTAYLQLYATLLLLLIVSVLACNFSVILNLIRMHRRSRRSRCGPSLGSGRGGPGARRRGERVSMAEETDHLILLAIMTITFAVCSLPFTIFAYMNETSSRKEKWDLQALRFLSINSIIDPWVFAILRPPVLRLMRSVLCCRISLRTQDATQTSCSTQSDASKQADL
GSH fluor: GSH bead compound fluorescence profile. fluorescence (KMESF) at 10 µM. GSH beads flow cytometry, compound fluorescence 488/530 nm; active compounds read high. AID 1776. hit rate 0.25% among 190,000; in the data active = fluorescence above about 89;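 also: glutathione beads carrying GST-tagged Bcl family fusion proteins plus one bare bead set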
Avidin bead fluor: avidin bead compound fluorescence profile; hit rate 0.38% among 220,000; fluorescence (KMESF) at 10 µM; Avidin beads, compound fluorescence 488/530 nm, flow cytometry; active compounds read high; in the data active = fluorescence above about 47
PGE2 EP2 inh: inhibitors of human EP2 prostaglandin E2 receptor; hit rate 0.52% among 260,000; inhibition, % at 25 µM; P43116; C6 glioma cells expressing human EP2, cAMP TR-FRET; cells stimulated with saturating PGE2; AID 1422;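 active = percent inhibition above 40 after rounding to a whole number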;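 also: rat C6 glioma host cells with rolipram phosphodiesterase inhibitor present; the protocol text gives 20 µM as final concentration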
Hits are given with their value; – = inactive; · = no result shown; ! = repeats disagree. In the library only some 2.1% were active in any assay of this set; here they are far more common.

SMILES | Efa HMGR inh | EP2 mod | GSH fluor | Avidin bead fluor | PGE2 EP2 inh
COC(=O)/C=C1\OC(c2ccccc2)=CC1=O | – | – | – | – | 124
C/C(Cl)=C\CSc1nc2c(c(=O)[nH]c(=O)n2C)n1Cc1cccc(C)c1 | · | 86 | · | · | –
Cc1nc2ccccc2c(=O)n1NC(=O)c1ccccc1[N+](=O)[O-] | – | – | – | 49 | –
Nc1ccc(N=Nc2ccc(-c3ccc(O)cc3)cc2)c2ccc(S(=O)(=O)O)cc12 | · | – | · | · | 49
O=C(c1cccs1)N1N=C(c2ccc(O)cc2)CC1c1ccccc1 (stereo unspecified) | – | 65 | – | – | –
CCN1CCc2c(sc(NC(=S)NC(=O)c3ccc(Cl)cc3)c2C(N)=O)C1 | · | – | · | – | 41
NC(N)=Nc1ccc(-c2ccc(N=C(N)N)cc2)cc1 | · | – | · | · | 48
COc1ccc(NC(=O)c2ccc3c(c2)n(C)c(=O)n3C)cc1 | 21 | – | – | – | –
CC[N+](C)(C)CCNC(=O)c1c(O)c2ccccc2[nH]c1=O | · | – | · | · | –
COCC(=O)N(C)c1nnc(-c2cnccn2)s1 | – | – | – | – | –
CCOC(=O)C1CCN(C(=O)c2c(-c3ccccc3)noc2C)CC1 | 14 | – | – | – | –
O=S(=O)(N1CCCCC1)N1CCN(c2ccccc2F)CC1 | – | – | – | 70 | –
COc1c(N2CCN(C(=S)NCc3ccccc3)C(C)C2)c(F)cc2c(=O)c(C(=O)O)cn(C3CC3)c12 (stereo unspecified) | – | – | – | 55 | –
CC1(C)Cc2cccc(OCC(=O)Nc3cc(C(F)(F)F)ccc3N3CCOCC3)c2O1 | – | – | – | 141 | –
O=C1OCCC/C1=C\c1ccc2c(c1)OCO2 | · | 81.9 | · | – | –
O=C1OC(c2ccccc2)=C/C1=C/N1CCCCC1 | – | – | – | – | –
CCc1ccccc1NC(=O)CSc1nnc2c(C)cc3ccc(C)cc3n12 | · | – | · | · | –
CCc1ccccc1NC(=S)N(Cc1ccco1)Cc1cc2ccc(OC)cc2[nH]c1=O | · | – | · | · | –
CCc1nn(CC(=O)NCCc2ccccc2)c(=O)c2cc3ccsc3n12 | · | – | · | · | ·
COc1cc(C(=O)NCCc2c[nH]c3ccccc23)ccc1OCc1c(C)noc1C | – | – | – | – | 88.4
CC[n+]1c(/C=C/c2ccc(N(C)C)cc2)ccc2ccccc21 | – | – | – | – | 66
Cc1ccc(Oc2ccc(C(=O)NCc3ccncc3)cc2)cc1 | – | – | – | – | –
CC1CCN(S(=O)(=O)c2cccc(C(=O)NCc3ccco3)c2)CC1 | – | – | 159 | – | –
COc1cccc(C(=O)Nc2ccc(-c3nc4ccccc4o3)c(O)c2)c1 | – | – | – | – | –
CCOC(=O)c1cn(CC2CC2)c2cc(F)c(F)cc2c1=O | – | – | – | 54 | –
SMILES | Efa HMGR inh | EP2 mod | GSH fluor | Avidin bead fluor | PGE2 EP2 inh
COC(=O)CC[C@@H](C)[C@@H]1CC[C@@H]2[C@H]3CC[C@H]4C[C@@H](O)CC[C@]4(C)[C@@H]3CC[C@]21C | · | – | · | · | 42
COc1cc(NC(=O)c2cccnc2SC)cc(OC)c1OC | 12.7 | – | – | – | –
CC1(C)Cc2c(sc3[nH]c(=S)n(Cc4ccco4)c(=O)c23)CO1 | – | – | – | – | 40
COc1ccccc1CNC(=O)CN1CCC(n2cnc3cccnc32)CC1 | · | – | · | · | –
CCCCN(CC)Cc1ccc(CNC(=O)Nc2ccc(OCC)cc2)o1 | – | – | – | 87 | –
C/C(=N\N)c1c(-c2ccccc2)c2cc(C)ccc2[nH]c1=O | · | – | · | – | –
CC1=C(C)CC(C(=O)Nc2cccc(Cl)c2)C(C(=O)O)C1 (stereo unspecified) | – | – | – | – | –
Fc1ccccc1Nc1nc(Cl)nc(Cl)n1 | 11 | – | – | – | –
Cc1cc(C)cc(-n2c3nc4ccccc4nc3c3c(=O)n(Cc4ccco4)cnc32)c1 | 17 | – | – | – | –
COc1ccc(OC)c(CC(=O)N[C@@H](C)Cn2nnc3ccccc32)c1 | · | – | · | · | –
Cc1nn(CC(=O)N(C)CCCc2ccco2)c(=O)c2cc3sccc3n12 | · | – | · | · | ·
O=c1[nH]c(=S)n(-c2ccccc2F)c(O)c1/C=C1\C=Nc2ccccc21 | · | – | · | · | 116.2
CC(C)OC(=O)c1ccc2c(c1)no[n+]2[O-] | · | – | · | · | –
